ChEMBL document CHEMBL3433997, “St. Jude Leishmania screening dataset” (2016)

Columns and labels:
Assay type in all cases: functional
[1] = biological target: Solute carrier family 2, facilitated glucose transporter member 1 (Homo sapiens) (UniProt P11166); assay: ST_JUDE_LEISH: Cytotoxicity at 2uM final concentration against transgenic Leishmania Mexicana promastigotes LmGLUT1 that are glucose transport deficient and complemented with the human glucose transporter GLUT1. Activity is measured by DNA content using SYBR green in vitro
[2] = biological target: Hexose transporter 1 (Plasmodium falciparum) (UniProt O97467); assay: ST_JUDE_LEISH: Cytotoxicity at 2uM final concentration against transgenic Leishmania Mexicana promastigotes LmPfHT that are glucose transport deficient and complemented with the Plasmodium falciparum hexose transporter. Activity is measured by DNA content using SYBR green in vitro
[3] = biological target: Glucose transporter (Leishmania mexicana) (UniProt O61059); assay: ST_JUDE_LEISH: Cytotoxicity at 2uM final concentration against transgenic Leishmania Mexicana promastigotes LmGT2 that are glucose transport deficient and complemented with the L. Mexicana glucose transporter 2. Activity is measured by DNA content using SYBR green in vitro

Solute carrier family 2, facilitated glucose transporter member 1 (Homo sapiens), sequence (P11166 whole entry): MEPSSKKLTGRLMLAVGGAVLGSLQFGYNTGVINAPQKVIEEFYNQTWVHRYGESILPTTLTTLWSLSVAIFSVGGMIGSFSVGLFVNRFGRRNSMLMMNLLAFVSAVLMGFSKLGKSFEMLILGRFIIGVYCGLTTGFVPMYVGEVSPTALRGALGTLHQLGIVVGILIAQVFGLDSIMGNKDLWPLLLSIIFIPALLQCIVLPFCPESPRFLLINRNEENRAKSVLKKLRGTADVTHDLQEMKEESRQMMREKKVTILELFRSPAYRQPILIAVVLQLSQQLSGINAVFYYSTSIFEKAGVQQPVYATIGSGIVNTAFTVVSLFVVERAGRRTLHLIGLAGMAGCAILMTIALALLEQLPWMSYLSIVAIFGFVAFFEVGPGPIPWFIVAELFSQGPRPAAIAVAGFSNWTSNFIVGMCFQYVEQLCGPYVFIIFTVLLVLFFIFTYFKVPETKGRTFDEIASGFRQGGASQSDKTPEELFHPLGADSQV

Row | SMILES | inhibition [1] | inhibition [2] | inhibition [3]
1 | O=c1nc(NCCCNCc2cc3c(Cl)cc(Cl)cc3[nH]2)[nH]c2ccsc12 | 81.4% | 96.7% | 83.9%
2 | COc1ccc(NS(=O)(=O)c2cc(NC(=O)Cn3ccccc3=O)ccc2N2CCCCC2)cc1 | 2.57% | 3.46% | -7.28%
3 | Cc1cc(NC(=O)c2ccsc2)ccc1OC1CCN(Cc2ccc(F)cc2)CC1 | -0.33% | 2.48% | 1.6%
4 | FC(F)(F)c1ccc2[nH]c(-c3ccc(-c4cccc(CNCc5ccccc5)c4)cc3)nc2c1 | 7.1% | 4.87% | 7.33%
5 | CN1CCN(c2cc3c(cc2Cl)CCN3C(=O)Nc2ccc(NC(=O)c3ccc(C(F)(F)F)cc3)cc2)CC1 | 3.11% | 8.45% | 1.98%
6 | CC(C)C(=O)n1ncc2c3c(N)nc(N)nc3ccc21 | -0.81% | -1.08% | -0.01%
7 | Cc1ccc(Nc2nc(C)cc(NC3CCCC3)n2)cc1 | 29.3% | 19.7% | 10.8%
8 | COc1ccccc1C(C)NCC(=O)Nc1cccc(C(=O)Nc2cccc(C(F)(F)F)c2)c1 (stereo unspecified) | 3.9% | -0.5% | 4.16%
9 | COCCOc1cccc(CN2CCC(c3cc4nc(C)cc(C(F)(F)F)n4n3)C2)c1 (stereo unspecified) | -2.12% | 4.65% | 0.83%
10 | COc1ccc(C=NNc2nc(O)cc(-c3ccccc3)n2)cc1OC | 1.33% | -1.28% | -1.28%
11 | Nc1nc(N)c2c(ccc3c2ccn3CCCC(F)(F)F)n1 | 14.2% | 20.3% | 8.28%
12 | O=C(C1CCN(C(c2ccccc2)c2ccc(Cl)c(Cl)c2)CC1)N1CC=CC1 (stereo unspecified) | 0.54% | 3.99% | -0.23%
13 | COc1ccc(OC)c(-c2ccc(=O)n(CC(=O)Nc3cccc4ccccc34)n2)c1 | 12.4% | 11.6% | 6.44%
14 | CCCCCCCN1CC[C@@H](CCCc2ccnc3ccc(OC)cc23)[C@@H](CNC)C1 | 0.83% | -1.11% | -0.87%
15 | N#Cc1ccc2c(c1)CCN(CCC1CCC(NC(=O)/C=C/c3cnc4ccccc4c3)CC1)CC2 (stereo unspecified) | 8.52% | 4.53% | 3.67%
16 | CCOC(=O)c1cn(CC)c2cc(N3CCCCC3)c(F)cc2c1=O | 3.39% | 3.64% | 4.37%
17 | O=C(Nc1ccc(Cl)cc1)N(CC1CC2CCC(C1)N2Cc1ccc(C(F)(F)F)cc1)c1ccc(N2CCOCC2)c(F)c1 (stereo unspecified) | 6.73% | 5.58% | 8.78%
18 | Nc1nccc2ccc(-c3cccc(OCc4ccccc4)c3)cc12 | 1.85% | 2.5% | -2.03%
19 | CN1CCCN(Cc2ccc(-c3ccc(NC(=O)c4ccc(Cl)cc4)cc3)cc2)CC1 | 63.1% | 50% | 50.7%
20 | O=C(NC1c2ccccc2Oc2ccccc21)c1ccccc1O | -3% | -0.11% | -0.01%
21 | O=C(/C=C/c1ccc(Cl)cc1)NCCCCCN1CCCN(C(=O)Nc2cccc(Cl)c2)CC1 | -2.75% | -1.85% | -1.25%

Row | SMILES | inhibition [1] | inhibition [2] | inhibition [3]
22 | COc1ccc(Cl)cc1N1CCN(CCCNC(=O)c2ccc(-c3nc4cc(Cl)c(F)cc4[nH]3)cc2)CC1 | 2.81% | 2.7% | 3.92%
23 | Cc1c(Cl)ccc2sc(N3CCN(C(=O)c4ccc([N+](=O)[O-])o4)CC3)nc12 | 71.9% | 57.6% | 30%
24 | Fc1ccc2c(NN=CC=Cc3ccccc3)ccnc2c1 | 12.7% | 9.84% | 11.3%
25 | N#Cc1ccc2c(c1)CCN(CCC1CCC(NC(=O)c3ccc(-c4ccccn4)s3)CC1)CC2 (stereo unspecified) | 13.3% | 9.45% | 9.9%
26 | COc1ccc(CN(C)Cc2cc(C(C)C)c(C)cc2O)cc1F | 2.07% | 1.85% | -2.13%
27 | CC(C)COc1ccc(Cl)cc1Cc1ccc(-c2nc3ccc(F)cc3[nH]2)o1 | 1.83% | 0.95% | -0.47%
28 | Cc1cc(CNC(c2ccccc2)C2CCC2)cc(C)c1O (stereo unspecified) | 14.2% | 14.3% | 10.1%
29 | Cc1ccc(NC(=O)c2cccc(CN3CCCN(CC4CCCCC4)CC3)c2)cc1F | -0.17% | 0.26% | 0.75%
30 | CCOc1ccc2ccccc2c1CNCCCCCCNCc1c(OCC)ccc2ccccc12 | 7.3% | 6.69% | 4.92%
31 | Clc1ccc2c(N3CCN(CCN4CCN(c5ccnc6cc(Cl)ccc56)CC4)CC3)ccnc2c1 | 0.09% | 0.23% | 0.08%
32 | Cc1cc(N[C@@H](Cc2ccccc2)C(=O)NC2CCCC2)nc(NCCc2ccc(F)cc2)n1 | 5.06% | 5.18% | -0.53%
33 | CCCN(CCC)c1nn2c(=O)c(C(=O)N3CCN(Cc4ccccc4)CC3)cnc2s1 | 1.4% | 1.87% | 2.14%
34 | N=c1ccn(CC(=NO)c2ccc(Cl)c(Cl)c2)cc1 | 0.09% | 2.8% | 0.32%
35 | CN(C)Cc1c(O)ccc2oc(Cc3ccccc3)cc12 | -1.64% | -1.55% | -0.96%
36 | Cc1nc2ccc([N+](=O)[O-])cc2c(=O)n1OCc1ccccc1 | 2.26% | 2.03% | 2.66%
37 | CCCCCN1CCC(NS(=O)(=O)c2ccc(C(=O)Nc3cccc(C(F)(F)F)c3)cc2)C1 (stereo unspecified) | 8.42% | 2.22% | 2.26%
38 | CN(C)c1cc(NN=Cc2cc(Cl)ccc2O)nc(N(C)C)n1 | 4.76% | 4.94% | 2.54%
39 | Cc1c(F)cc(C(=O)NC2CC2)cc1-c1ccc2c(cnn2S(=O)(=O)c2ccc(F)c(F)c2)c1 | 5.87% | 5.31% | 5.54%
40 | O=C(Nc1ccccc1Br)N[C@@H]1CCN(c2ccnc3ccccc23)C1 | 4.02% | 5.95% | 3.01%
41 | Nc1ncc(Cc2cc(Cl)c(N)c3ncccc23)c(N)n1 | 2.6% | 2.88% | 2.91%
42 | O=C(/C=C/c1cccc2c1OCO2)Nc1ccnc2ccncc12 | 1.56% | 1.4% | 1.89%

Row | SMILES | inhibition [1] | inhibition [2] | inhibition [3]
43 | Cc1noc(C)c1-c1ccc2c(Nc3ccccc3C(C)(C)C)c(C(=O)NC3CCCC3)cnc2c1 | 2.07% | 1.46% | -0.58%
44 | O=C(/C=C/c1ccc(Cl)c(Cl)c1)N1CCC(NCc2ccc3[nH]ccc3c2)CC1 | 4.05% | 4.06% | 0.76%
45 | CCNC(=O)Nc1ccc(-c2ccc(-c3nc4cccc(C)c4[nH]3)s2)cc1 | 11.7% | 8.87% | 7.95%
46 | O=S(=O)(Nc1cccc(CCN2CCCCC2CCN2CCCC2)c1)c1ccc(Oc2ccccc2)cc1 (stereo unspecified) | -2.34% | 1.13% | -1.81%
47 | CC(C)N1CCN(c2ccc(OCCCCN3CCN(c4cccc(Cl)c4Cl)CC3)cc2Cl)CC1 | -1.28% | 0.44% | -2.3%
48 | CCC(C)c1cnc2nc(N)nc(N)c2c1C (stereo unspecified) | 1.18% | 1.66% | 2.42%
49 | O=C(Nc1ccc(C(=O)OCC2CCCCC2)cc1)N[C@@H](Cc1ccc(O)cc1)C(=O)NC1CCN(Cc2ccc(O)cc2)C1 (stereo partly specified) | 3.7% | 2.04% | 3.42%
50 | Cc1cccc2nc(-c3cccc(-c4ccc(NC(=O)C(C)CN5CCN(C)CC5)cc4)c3)[nH]c12 (stereo unspecified) | 1.5% | 0.53% | 3.85%
51 | Nc1ccc(-c2nc3cc(Cc4ccc5[nH]c(-c6ccc(N)cc6)nc5c4)ccc3[nH]2)cc1 | 0.06% | -2.2% | -2.11%
52 | Cc1cc(Nc2cccc(Cl)c2)nc2ccc(NC(=O)c3ccc(=O)[nH]c3)cc12 | 2.59% | 3.49% | 3.64%
53 | CN(C)CCCOC(=O)c1cc2cc(-c3ccccc3)ccc2n1S(=O)(=O)Cc1ccccc1 | 5.88% | 10.6% | 1.19%
54 | Cc1cc(=NN=Cc2ccc(Cl)cc2)c2ccc(F)cc2[nH]1 | 2.07% | 2.71% | 1.54%
55 | COc1ccc(CNCc2ccc(-c3ccc(-c4nc5ccccc5[nH]4)cc3)cc2)cc1 | 17.8% | 14.9% | 10.5%
56 | COc1cccc(Nc2nc(C)cc(NC3CCCC3)n2)c1 | 21.5% | 9.71% | 5.08%
57 | COc1ccc2nccc([C@@H](O)CN3CCC(NCc4nc5c(cc4Cl)OCC(=O)N5)C(F)C3)c2c1 (stereo partly specified) | 1.37% | 0.56% | 0.2%
58 | CNCCNCc1cccc(-c2cccc(-c3nc4cc(F)ccc4[nH]3)c2)c1 | 10.2% | 7.92% | 7.49%
59 | COc1ccc2nccc([C@@H](O)CN3CCC(NCc4cnc5snnc5c4)C(F)C3)c2c1 (stereo partly specified) | 0.43% | 1.51% | 2.93%
60 | CN(C)CCC1CCCc2ccc(NC(=O)Nc3ccc(-c4ccncc4)c4ccccc34)cc21 (stereo unspecified) | 4.29% | 1.03% | -0.88%
61 | O=C(Cc1c[nH]cn1)Nc1cccc(-c2cccc(-c3nc4ccccc4[nH]3)c2)c1 | 9.66% | 12.8% | 7.58%
62 | COC(=O)C(C)(C)Cc1c(SC(C)(C)C)c2cc(C(C)C)ccc2n1Cc1ccc(Cl)cc1 | 2.2% | 5.38% | -0.32%
